Our source for the growth values is PubChem BioAssay (NCI).

Compounds without any hit were thinned out: in the full panel of roughly 83,000, 20% have a hit.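 Results are percent growth after 48 hours of single-concentration exposure. 100 means growth as in untreated cells, lower positive values show inhibition; negative values down to -100 show cell death.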 A number with no mark means an inactive call. Calls of active or inactive are those of the source. How the source made its calls: active means growth percent below 10; inactive means the rest.

What all share (assay): NCI-60 one-dose screen, 48 h (100 = growth as untreated, 0 = no growth, -100 = all killed)
For one assay, the system named is HCT-15 colon. The conditions noted are these: 10 µM unless noted.
Another assay deals with HT29 colon. The conditions noted are these: 10 µM unless noted.
The subject of another assay is SNB-75 CNS. The conditions noted are these: 10 µM unless noted.
The test system of another assay is SNB-19 CNS. Conditions: 10 µM unless noted.
In the next assay the test system is U251 CNS. The conditions noted are these: 10 µM unless noted.
For a further assay, the system named is SK-MEL-5 melanoma. The conditions noted are these: 10 µM unless noted.
In the next assay the test system is UACC-62 melanoma. The conditions noted are these: 10 µM unless noted.
In another assay the test system is LOX IMVI melanoma. The conditions noted are these: 10 µM unless noted.
Another assay deals with SK-MEL-28 melanoma. Conditions: 10 µM unless noted.
A further assay deals with EKVX NSCLC. The conditions noted are these: 10 µM.
Another assay concerns UO-31 renal. The conditions noted are these: 10 µM unless noted.
The subject of the next assay is TK-10 renal. The conditions noted are these: 10 µM unless noted.
Another assay concerns ACHN renal. Conditions: 10 µM unless noted.
The test system of a further assay is A498 renal. The conditions noted are these: 10 µM unless noted.
The test system of another assay is CCRF-CEM leukemia. Conditions: 10 µM.
The test system of another assay is MOLT-4 leukemia. Conditions: 10 µM unless noted.
For the next assay, the system named is SK-MEL-2 melanoma. Conditions: 10 µM unless noted.
Another assay relates to SN12C renal. Conditions: 10 µM unless noted.
For the next assay, the system named is CAKI-1 renal. Conditions: 10 µM unless noted.

Take `COc1ccc(C2=NN(C(=O)c3cc(-c4ccc(C)cc4)nc4ccccc34)C(c3cc(-c4ccccc4)nn3-c3ccccc3)C2)cc1` (configuration not stated): the growth in the assay on HCT-15 colon was 82.6%; in the assay on HT29 colon it was 105%; in the assay on SNB-75 CNS it was 88.3%; in the assay on SNB-19 CNS, 83%; in the assay with U251 CNS, 85.3%; in the assay on SK-MEL-5 melanoma it was 97.8%. For the same compound, the growth with UACC-62 melanoma is 83.5%; in the assay with LOX IMVI melanoma, 80.6%; in the assay with SK-MEL-28 melanoma, 93.8%; with EKVX NSCLC it was 99.6%; in the assay on UO-31 renal, 79.8%; with TK-10 renal, 113%. In addition, the growth in the assay on ACHN renal is 98.6%; with A498 renal, 91%; with CCRF-CEM leukemia, 81.5%; in the assay on MOLT-4 leukemia, 84.7%.

Turning to `NCCCOc1cc(Cl)ccc1NC(=O)c1cc2ccccc2cc1OCCCN`, the growth was 4.32% (active) with HCT-15 colon; -91.3% (active) in the assay with HT29 colon; -90.9% (active) with SNB-75 CNS; 34% in the assay on SNB-19 CNS; -93.2% (active) in the assay on U251 CNS; -86.4% (active) in the assay on SK-MEL-5 melanoma. Further, the growth with UACC-62 melanoma is 26.4%; in the assay with LOX IMVI melanoma it was -81.3% (active); in the assay with SK-MEL-28 melanoma, -96.5% (active); with SK-MEL-2 melanoma it was -93.9% (active); with EKVX NSCLC it was -16.1% (active); in the assay on SN12C renal, 19.7%. In addition, the growth is 25% with UO-31 renal; -97.4% (active) in the assay with TK-10 renal; -79% (active) in the assay on ACHN renal; 59% in the assay on CAKI-1 renal; 2.33% (active) in the assay with A498 renal; -52.3% (active) in the assay with MOLT-4 leukemia.

Turning to `CC(=O)N1CCN(CCNC(=O)n2cc(-c3ccncc3)c(-c3ccc(O)c(Cl)c3)n2)CC1`, the growth is 118% in the assay on HCT-15 colon; 103% with HT29 colon; 81.4% with SNB-75 CNS; 120% in the assay with SNB-19 CNS; 110% in the assay with U251 CNS; 107% with SK-MEL-5 melanoma. Moreover, the growth in the assay with UACC-62 melanoma is 91.3%; in the assay on LOX IMVI melanoma, 109%; in the assay with SK-MEL-28 melanoma, 85.5%; with EKVX NSCLC, 133%; with SN12C renal it was 102%; in the assay with UO-31 renal, 131%. Further, the growth in the assay with TK-10 renal was 87.2%; in the assay with ACHN renal it was 105%; with CAKI-1 renal, 136%; in the assay on A498 renal it was 118%; in the assay on CCRF-CEM leukemia, 95.8%; in the assay with MOLT-4 leukemia, 85.8%.

As to `Cn1cnc2nc[nH]c2c1=S`, the growth is 101% with HCT-15 colon; 94.5% in the assay on HT29 colon; 79.2% in the assay on SNB-75 CNS; 103% with SNB-19 CNS; 103% in the assay with U251 CNS; 100% in the assay on SK-MEL-5 melanoma. For the same compound, the growth in the assay on UACC-62 melanoma is 98.5%; in the assay on LOX IMVI melanoma it was 99.4%; in the assay on SK-MEL-28 melanoma, 112%; in the assay with SK-MEL-2 melanoma it was 106%; in the assay on EKVX NSCLC, 113%; in the assay with SN12C renal it was 94.8%. Also, the growth in the assay with UO-31 renal is 71.2%; in the assay with TK-10 renal, 88.4%; in the assay on CAKI-1 renal, 97.9%; in the assay on CCRF-CEM leukemia, 98.7%; in the assay with MOLT-4 leukemia it was 102%.

On to `COc1cc(-c2nn(-c3ccc(NC(=O)c4cc(Cl)cc(Cl)c4)cc3)cc2-c2ccncc2)ccc1Cl`, for which the growth in the assay on HCT-15 colon is 22.6%; in the assay with HT29 colon, 16.9%; with SNB-75 CNS, 54%; with SNB-19 CNS, 87.7%; with U251 CNS it was 55.7%; in the assay on SK-MEL-5 melanoma, 79.4%. For the same compound, the growth was 70.4% with UACC-62 melanoma; 71.6% with LOX IMVI melanoma; 85.5% in the assay on SK-MEL-28 melanoma; 80.1% in the assay on EKVX NSCLC; 91.9% with SN12C renal; 65.7% with UO-31 renal. Also, the growth with TK-10 renal was 69.4%; in the assay with ACHN renal, 94.9%; in the assay on CAKI-1 renal it was 38.8%; in the assay with A498 renal, 78.9%; with MOLT-4 leukemia, 27.6%.

On to `CCCNC(=O)Oc1ccc(/C(=C(/C)Cc2ccc(OC)cc2)c2ccc(OCCN3CCCCC3)cc2)cc1`, for which the growth in the assay on HCT-15 colon is 50.2%; in the assay with HT29 colon, 28.9%; in the assay with SNB-75 CNS, 63.6%; with SNB-19 CNS, 94.1%; in the assay on U251 CNS, 69.9%; in the assay on SK-MEL-5 melanoma, 78.2%. For the same compound, the growth is 97.5% in the assay with UACC-62 melanoma; 84.8% in the assay on LOX IMVI melanoma; 100% with SK-MEL-28 melanoma; 99.5% with SK-MEL-2 melanoma; 76.6% in the assay with EKVX NSCLC; 84.9% in the assay on SN12C renal. Besides, the growth was 60.8% in the assay with UO-31 renal; 81.1% in the assay with TK-10 renal; 102% with ACHN renal; 70.8% with CCRF-CEM leukemia; 70.9% in the assay with MOLT-4 leukemia.

On to `CC(=O)/C(=C\c1c(-c2ccccc2)[nH]c2ccccc12)S(=O)(=O)c1ccccc1`, for which the growth in the assay on HCT-15 colon is 13.5%; with HT29 colon, 11.3%; in the assay on SNB-75 CNS, -23.1% (active); with SNB-19 CNS it was 53.7%; in the assay with U251 CNS, 17.5%; in the assay on SK-MEL-5 melanoma, 9.11% (active). The growth was 13.6% in the assay on UACC-62 melanoma; -33.3% (active) in the assay with LOX IMVI melanoma; 26.8% in the assay on SK-MEL-28 melanoma; -27.9% (active) with SK-MEL-2 melanoma; 27.9% in the assay on EKVX NSCLC; 5.37% (active) with SN12C renal. Moreover, the growth is 14% in the assay with UO-31 renal, 10.2% with TK-10 renal, 28.2% in the assay on ACHN renal and -35.5% (active) in the assay on MOLT-4 leukemia.

For the compound `C=CC1CN2CCC1CC2C(O)c1ccnc2ccc(OC)cc12` (configuration not stated), the growth in the assay on HCT-15 colon was 104%; in the assay on HT29 colon it was 98.6%; in the assay with SNB-75 CNS, 78.2%; in the assay on SNB-19 CNS, 96.1%; in the assay on U251 CNS, 103%; in the assay on SK-MEL-5 melanoma it was 97.9%. In addition, the growth with UACC-62 melanoma is 100%; in the assay on LOX IMVI melanoma it was 93.3%; with SK-MEL-28 melanoma, 115%; in the assay on SK-MEL-2 melanoma it was 2.09% (active); in the assay on EKVX NSCLC, 102%; in the assay with SN12C renal, 98.7%. In addition, the growth is 60.2% with UO-31 renal; 108% in the assay with TK-10 renal; 97.9% with ACHN renal; 103% with CAKI-1 renal; 108% with A498 renal; 106% in the assay with CCRF-CEM leukemia. For the same compound, the growth with MOLT-4 leukemia was 106%.

Take `O=C(/C=C/c1cccc(O)c1)c1cccc(-n2cc(-c3ccc(Cl)cc3)[nH]c2=O)c1`: the growth with HCT-15 colon was -22.9% (active); in the assay with HT29 colon, -10.1% (active); in the assay on SNB-75 CNS, 0.636% (active); with SNB-19 CNS, -10.6% (active); in the assay with U251 CNS, -87.9% (active); with SK-MEL-5 melanoma, -0.458% (active). The growth in the assay on UACC-62 melanoma is 5.09% (active); with LOX IMVI melanoma it was -92.1% (active); in the assay with SK-MEL-28 melanoma it was -86.4% (active); with SK-MEL-2 melanoma, -45.5% (active); in the assay on EKVX NSCLC, 1.79% (active); with SN12C renal, -47% (active). Further, the growth with UO-31 renal is -78.3% (active); in the assay with TK-10 renal, 0.394% (active); with ACHN renal, -80.6% (active); in the assay with CAKI-1 renal, -53.9% (active); in the assay on A498 renal it was 61.7%; in the assay on CCRF-CEM leukemia, -4.75% (active). Moreover, the growth in the assay on MOLT-4 leukemia is -29% (active).
